Sampled rows, rich in hits. Any-hit rate of the full collection: about 1.2%.
TLR4-MyD88 BLA: blocks binding of human TLR4 to MyD88; inhibition, % at 8.4 µM; 200,000 tested, 0.18% active; O00206+Q99836; HeLa CL3-4 TLR4/MyD88 BLA complementation, FRET ratio; in the data active = inhibition above about 25%;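 note: 0% = vehicle and 100% = reference inhibitor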
Target sequence (O00206 whole entry, looked up): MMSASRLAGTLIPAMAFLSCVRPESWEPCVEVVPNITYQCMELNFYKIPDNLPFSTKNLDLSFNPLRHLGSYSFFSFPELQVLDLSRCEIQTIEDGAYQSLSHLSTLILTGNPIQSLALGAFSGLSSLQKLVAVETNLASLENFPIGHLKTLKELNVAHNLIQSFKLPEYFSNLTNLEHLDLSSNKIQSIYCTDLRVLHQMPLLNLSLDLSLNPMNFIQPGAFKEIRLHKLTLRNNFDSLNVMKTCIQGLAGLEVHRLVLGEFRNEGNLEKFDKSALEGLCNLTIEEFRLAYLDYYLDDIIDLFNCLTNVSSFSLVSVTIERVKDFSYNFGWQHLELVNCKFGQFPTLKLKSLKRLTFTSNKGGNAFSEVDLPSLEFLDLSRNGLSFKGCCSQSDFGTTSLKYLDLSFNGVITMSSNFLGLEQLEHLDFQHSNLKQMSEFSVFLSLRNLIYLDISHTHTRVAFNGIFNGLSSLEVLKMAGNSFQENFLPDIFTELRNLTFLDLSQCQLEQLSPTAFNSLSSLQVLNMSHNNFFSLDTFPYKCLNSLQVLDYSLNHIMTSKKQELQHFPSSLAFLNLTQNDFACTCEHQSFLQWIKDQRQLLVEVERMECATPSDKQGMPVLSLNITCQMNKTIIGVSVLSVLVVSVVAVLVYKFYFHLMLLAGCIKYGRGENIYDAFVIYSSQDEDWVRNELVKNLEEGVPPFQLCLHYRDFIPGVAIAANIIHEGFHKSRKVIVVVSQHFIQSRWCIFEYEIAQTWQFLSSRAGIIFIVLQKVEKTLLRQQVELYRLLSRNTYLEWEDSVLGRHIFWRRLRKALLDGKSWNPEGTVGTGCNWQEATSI
Target sequence (Q99836 whole entry, looked up): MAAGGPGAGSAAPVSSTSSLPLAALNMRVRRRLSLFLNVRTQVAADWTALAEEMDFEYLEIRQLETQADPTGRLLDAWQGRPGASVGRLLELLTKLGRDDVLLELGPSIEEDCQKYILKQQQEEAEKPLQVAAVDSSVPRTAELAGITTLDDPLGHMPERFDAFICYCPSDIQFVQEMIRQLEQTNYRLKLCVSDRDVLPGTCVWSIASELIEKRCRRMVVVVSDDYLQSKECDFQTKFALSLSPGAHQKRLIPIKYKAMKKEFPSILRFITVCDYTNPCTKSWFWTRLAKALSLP
TLR9-MyD88 block: TLR9-MyD88 interaction inhibition; inhibition, % at 4.98 µM; CHO BLA complementation TLR9-MyD88, CCF4 FRET ratio; Q9NR96+Q99836; 340,000 tested, 0.21% active;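 active = inhibition above the mean over all tested compounds plus 3 SD, cut at about 21% in these data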;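 note: 0% = DMSO only wells and 100% = clavulanate BLA inhibitor control wells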
NOD2-RIPK2 inh: blocks binding of human NOD2 to RIPK2 | O43353 | inhibition, % at 4.98 µM | 360,000 tested, 0.38% active | CHO BLA complementation NOD2-RIPK2, CCF4 ratio; in the data active = inhibition above about 21%;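 note: 0% = vehicle only and 100% = reference blocker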
ABHD5-PLIN5 inh: inhibitors of human ABHD5-perilipin-5 interaction; inhibition, % at 4 µM; Split G. princeps luciferase complementation, luminescence, 4 h; Q00G26+Q8WTS1; 360,000 tested, 0.78% active;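 active = inhibition above the mean inhibition across every tested compound plus 3 SD, cut at about 22% in these data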;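 note: 0% = DMSO only wells and the 100% control is not disclosed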
TLR9-MyD88 cf: confirmation of human TLR9-MyD88 binding inhibitors. shares compounds with TLR9-MyD88 block. CHO TLR9/MyD88 BLA complementation, CCF4 FRET ratio. inhibition, % at 4.98 µM. 680 tested, 51% active;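 active = mean inhibition across three repeats above about 21% taken from the earlier screen, limit read from the data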;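 note: blue over green emission ratio reports constitutive TLR9 MyD88 association via BLA complementation; 0% = DMSO vehicle wells and 100% = clavulanate BLA inhibitor wells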
BLA nonselective: counter-screen for TLR9-MyD88 inhibitors: non-selective beta-lactamase inhibitors. inhibition, % at 4.98 µM. 680 tested, 7% active. shares compounds with TLR9-MyD88 block. CHO-BLA cells, CCF4 FRET ratio, BLA reporter;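 active = mean inhibition above a 50% cutoff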;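 note: counterscreen of TLR9-MyD88 hits on CMV-driven BLA in CHO-K1 cells; 0% = DMSO alone and 100% = clavulanate blocking BLA; higher means less blue over green ratio so more BLA blockade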
TLR9 CHO cytotox: CHO cell toxicity counter-screen for TLR9-MyD88 inhibitors. 680 tested, 39% active. TLR9-MyD88 CHO cells cytotoxicity, luminescence. shares compounds with TLR9-MyD88 block. inhibition, % at 4.98 µM; in the data active = inhibition above about 11%
The depositor's hits bear a star; . = no result shown.

SMILES	TLR4-MyD88 BLA	TLR9-MyD88 block	NOD2-RIPK2 inh	ABHD5-PLIN5 inh	TLR9-MyD88 cf	BLA nonselective	TLR9 CHO cytotox
C#CCOCCOCCOCCNc1nc(N2CCN(C(=O)CCCCCCCCCCNC(=O)[C@H](CCCCN)n3cc(C[C@@H](C)CC)nn3)CC2)nc(N2CCN(C(=O)CCCCCCCCCCNC(=O)[C@H](CCCCN)n3cc(C[C@@H](C)CC)nn3)CC2)n1	.	52.2*	35.4*	58.1*	28.6*	16.8	43.3*
Nc1nnnn1/N=C/c1cc(Cl)cc(Cl)c1O	.	22.9*	5.6	0.2	24.0*	27.8	-4.3
COC(=O)c1cc(C#N)c(N2CCOCC2)nc1C	-4.8	22.4*	-7.1	1.2	-4.2	-4.1	0.4
Cc1ccc(NS(=O)(=O)c2ccc(-c3cnc(C4CC4)o3)cc2)cc1	.	-9.0	1.9	-0.6	.	.	.
C#CCOCCOCCOCCNc1nc(N2CCN(C(=O)[C@H]([C@@H](C)CC)n3cc(CCCCN)nn3)CC2)nc(N2CCN(C(=O)[C@H](CCCCN)n3cc(CCC(=O)O)nn3)CC2)n1	.	-5.0	3.0	1.9	.	.	.
COc1ccccc1C1C=C(c2ccc(Cl)cc2)Nc2nc(N3C(=O)CCC3=O)nn21 (stereo not drawn)	7.5	46.7*	53.0*	0.9	13.9	19.1	-2.1
CN(C)c1ccc(/C=C(\Cl)c2nc3ccccc3s2)cc1	18.3	25.3*	16.9	-9.9	16.0	22.6	9.7
CCn1nc(-c2ccccc2)c2nc3ccccc3nc21	24.9	25.2*	9.7	8.8	35.4*	34.4	4.0
COc1ccc(NC(=O)c2sc3nc(-c4cccnc4)ccc3c2N)cc1	.	34.1*	12.3	-4.5	7.8	5.3	7.8
CCC(C)NS(=O)(=O)c1ccc(NC(=O)C2CCN(C(=O)c3ccco3)CC2)cc1 (stereo not drawn)	.	1.9	1.9	4.1	.	.	.
O=C(c1ccccc1)c1c[nH]c2ccccc12	.	-3.4	3.4	-6.3	.	.	.
NNc1nc2ccc(Cl)cc2s1	0.4	3.1	3.5	1.1	.	.	.
CCOC(=O)CC(=O)CSc1ncnc2c1nnn2-c1ccc(OC)cc1	-19.8	-7.1	6.7	-2.4	.	.	.
O=C(CN1C(=O)/C(=C/c2ccccc2)SC1=S)NC1CCS(=O)(=O)C1 (stereo not drawn)	.	20.8*	-18.2	-2.9	2.5	1.6	1.8
COc1ccccc1C(=O)Nc1onc(C)c1C#N	7.4	22.2*	-5.7	0.7	-0.6	-2.4	-1.7
Cc1ccc(NS(=O)(=O)c2cccc(C(=O)Nc3cccnc3)c2)c(C)c1	.	-5.4	-3.7	7.0	.	.	.
O=C(NCCCl)NNc1c(Cl)cc(Cl)cc1Cl	-13.4	22.4*	-0.9	0.3	1.6	0.5	2.6
COc1ccc(Cn2c(O)c(/C=N/NC(=O)c3cccnc3)c3ccccc3c2=O)cc1	1.7	25.6*	17.5	-2.0	12.2	11.1	9.3
CCn1nc(NC(=O)c2ccncc2)c2cc3cccc(C)c3nc21	1.7	-7.0	-9.4	5.8	.	.	.
Nc1nc(SCCO)[nH]c(=O)c1NC(=O)c1ccccc1F	2.6	7.6	-4.8	-5.0	.	.	.
CCOc1ccccc1N1CCN(Cc2cccc(OC)c2O)CC1	-10.9	-6.6	-0.5	10.1	.	.	.
O=S(=O)(Nc1cccc2ncccc12)c1cccs1	5.0	29.0*	51.7*	-0.7	26.2*	11.6	102.7*
O=C(O)CC(C(=O)O)N1C(=O)/C(=C/C=C/c2ccco2)SC1=S (stereo not drawn)	.	-1.4	-3.1	2.9	.	.	.
CN(C)S(=O)(=O)c1cccc(NC(=O)c2cc([N+](=O)[O-])ccc2N2CCCCC2)c1	.	21.6*	7.9	-3.7	1.4	2.1	4.4
Cn1c(=O)c2c(SCC(=O)N3CCCC3)nc(CC(C)(C)C)nc2n(C)c1=O	.	-1.4	-0.7	2.8	.	.	.
SMILES	TLR4-MyD88 BLA	TLR9-MyD88 block	NOD2-RIPK2 inh	ABHD5-PLIN5 inh	TLR9-MyD88 cf	BLA nonselective	TLR9 CHO cytotox
O=[N+]([O-])c1ccc2[nH]c(O)c(N=NC3CCS(=O)(=O)C3)c2c1 (stereo not drawn)	.	-6.2	1.4	-8.8	.	.	.
CCOC(=O)C1CCCN(C(=O)c2cc3c(-c4cccc(OC)c4)nn(C)c3s2)C1 (stereo not drawn)	-5.1	28.2*	4.9	2.7	3.3	-2.1	27.2*
S=c1[nH]nc(-c2cccnc2)n1Cc1ccccc1	-4.0	23.9*	2.4	0.9	-3.1	-3.7	-2.7
O=S1(=O)CCN(C2CCCC2)CC1	.	-3.4	-6.0	0.8	.	.	.
O=C(CCCSc1ccccc1)Nc1nc(-c2ccco2)c(-c2ccco2)s1	-1.2	-6.9	2.2	21.3	.	.	.
C#CCOCCOCCOCCNc1nc(N2CCN(C(=O)CCCCCCCCCCNC(=O)[C@H](CO)n3cc(CCCSC)nn3)CC2)nc(N2CCN(C(=O)CCCCCCCCCCNC(=O)[C@H](CO)n3cc(CCCSC)nn3)CC2)n1	.	2.3	7.7	8.8	.	.	.
O=S(=O)(Nc1ccccc1)C1CCCCC1	.	-4.2	1.1	0.4	.	.	.
Cc1ccc(C)c(S(=O)(=O)N2CCN(CC(=O)N3CCc4ccccc4C3)CC2)c1	-5.8	36.5*	-10.5	5.5	-1.6	2.5	0.3
N#Cc1ccc(-c2cccnc2)nc1SCC(=O)c1ccccc1	.	21.3*	13.5	4.1	9.3	8.8	10.0
Cc1cc(Br)ccc1NC(=O)CN(C)Cc1cccs1	.	-5.5	-10.5	7.2	.	.	.
COc1ccc(C(=O)N2CCN(CCc3ccccc3)CC2)cc1[N+](=O)[O-]	.	-6.3	-3.2	-8.2	.	.	.
Cc1ccc(-c2cc(C(=O)N3CCCc4ccccc43)no2)cc1	13.4	-8.0	-16.9	5.8	.	.	.
O=C(/C=C/c1ccccc1)CCN1CCOCC1	.	-8.9	9.9	14.2	.	.	.
CC(C)n1cc(CN2CCCC(C(=O)Nc3cccc(-c4cc5ccccc5[nH]4)c3)C2)cn1 (stereo not drawn)	.	23.4*	4.7	13.0	5.5	-0.6	7.2
O=c1c2cc(N3CCOCC3)ccc2[nH]c(=S)n1Cc1cccc(Cl)c1	-5.9	6.1	-16.0	7.7	.	.	.
Cc1ccc(NC(=O)c2cccc(C(F)(F)F)c2)cc1NC(=O)c1[nH]cnc1C(N)=O	.	27.8*	-6.1	0.3	2.3	5.1	-2.7
O=C1c2cccc3c(O)ccc(c23)C(=O)N1c1ccc(Cl)cc1	.	26.6*	6.6	-0.4	12.2	14.8	0.4
O=C(c1ccc(S(=O)(=O)N2CCCC2)cc1)N1CCCCC1	.	-2.4	5.1	11.4	.	.	.
Cc1cc(/C=C2\Cc3ccccc3C2=O)c(C)n1-c1ccccc1	0.6	20.8*	10.3	6.2	18.8	22.6	7.8
O=C1/C(=C\c2cc([N+](=O)[O-])ccc2O)SC(=S)N1Cc1ccc(Cl)cc1	.	23.5*	13.1	-6.5	14.7	17.8	2.7
CCc1nc2ccc(C(=O)NCCc3ccccn3)cn2c1N(CCC(C)C)CCN(C)C	.	.	-3.2	-2.7	.	.	.
